According to PubChem BioAssay:
A number with no mark means an inactive call. The rule behind the calls is not given here.

tested on: Aerobactin synthetase IucA (Klebsiella pneumoniae, hypervirulent); assay: biochemical IucA inhibition screen of LOPAC library by absorbance (AID 1346212); details: IucA enzyme assay, absorbance (OD) readout; stronger effect = lower value;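 tested at 8 µM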;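 note: 100% = no compound wells and 0% = no enzyme wells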

**Q.** For CCCn1cnc2c1c(=O)n(CCCCC(C)=O)c(=O)n2C, which remaining activity is on record?
**A.** The remaining activity was 93.8%.

**Q.** CCN1C(=O)C=CC1=O was tested. Which remaining activity did it give?
**A.** The remaining activity was 102%.

**Q.** CCCCCCN(CCCCCC)C(=O)Cc1c(-c2ccc(F)cc2)[nH]c2ccccc12 was tested. Which remaining activity did it give?
**A.** Its remaining activity is 97.1%.

**Q.** How did the remaining activity turn out when C[C@]12CC[C@@H]3c4ccc(O)cc4C[C@@H](CCCCCCCCCS(=O)CCCC(F)(F)C(F)(F)F)[C@H]3[C@@H]1CC[C@@H]2O (some centres undefined) was run?
**A.** The remaining activity was 115%.

**Q.** For Nc1ccc2c3c(cccc13)C(=O)NC2=O, which remaining activity is on record?
**A.** The remaining activity was 112%.

**Q.** With Nc1nc(Cl)nc2c1ncn2[C@@H]1O[C@H](CO)[C@@H](O)[C@H]1O as the compound, how does the remaining activity read?
**A.** The remaining activity was 115%.

**Q.** With N#C/C(=C\c1ccc(O)c(O)c1)C(=O)NCCCc1ccccc1 as the compound, how does the remaining activity read?
**A.** Its remaining activity is 103%.

**Q.** CN1CCCC1c1cccnc1 (centres undefined) was tested. Which remaining activity did it give?
**A.** Its remaining activity is 115%.

**Q.** C#Cc1ccc2c(c1)C(=O)N(C)Cc1c(C(=O)OCCCc3nc(C(=O)O)c4n3-c3ccc(C#C)cc3C(=O)N(C)C4)ncn1-2 was tested. Which remaining activity did it give?
**A.** Its remaining activity is 97.1%.

**Q.** For NC(=O)C1=CN(C2OC(COP(=O)(O)OP(=O)(O)OC[C@H]3O[C@@H](n4cnc5c(N)ncnc54)C(OP(=O)(O)O)[C@H]3O)C(O)C2O)C=CC1 (some centres undefined), which remaining activity is on record?
**A.** The remaining activity was 112%.

**Q.** How did the remaining activity turn out when CC(=O)O[C@H]1Cc2ccccc2N(C(N)=O)c2ccccc21 was run?
**A.** Its remaining activity is 85%.

**Q.** Which remaining activity does the source give for COC(=O)C(C)(N)Cc1ccc(O)cc1 (centres undefined) here?
**A.** The remaining activity was 114%.

**Q.** For NCCCC(N)(C(=O)O)C(F)F (centres undefined), which remaining activity is on record?
**A.** Its remaining activity is 121%.

**Q.** With CCCCOC(=O)NS(=O)(=O)c1sc(CC(C)C)cc1-c1ccc(Cn2c(CC)nc3c(C)cc(C)nc32)cc1 as the compound, how does the remaining activity read?
**A.** The remaining activity was 116%.

**Q.** Cn1c(=O)c2c(nc(/C=C/c3cccc(Cl)c3)n2C)n(C)c1=O was tested. Which remaining activity did it give?
**A.** The remaining activity was 88.1%.

**Q.** Which remaining activity does the source give for Cc1ccc(OC[C@H](O)[C@H](C)NC(C)C)c2c1CCC2 here?
**A.** The remaining activity was 101%.

**Q.** For C=C1C(=O)O[C@@H]2[C@H]3O[C@]3(C)CC/C=C(\C)CC[C@@H]12, which remaining activity is on record?
**A.** The remaining activity was 119%.

**Q.** O=c1onc2cnc3ccccc3n12 was tested. Which remaining activity did it give?
**A.** The remaining activity was 112%.

**Q.** With CN(C)CC[C@@H](c1ccc(Br)cc1)c1ccccn1 as the compound, how does the remaining activity read?
**A.** Its remaining activity is 88.6%.

**Q.** With NC1(C(=O)O)CCc2cc(C(=O)O)ccc21 (centres undefined) as the compound, how does the remaining activity read?
**A.** Its remaining activity is 110%.

**Q.** COc1cccc(OC)c1OCCNCC1CSc2ccccc2O1 (centres undefined) was tested. Which remaining activity did it give?
**A.** The remaining activity was 114%.

**Q.** Which remaining activity does the source give for CSC(N)=NCCC[C@H](N)C(=O)O here?
**A.** The remaining activity was 123%.

**Q.** For CC[C@@H]1SC2(CCN(C)CC2)NC1=O, which remaining activity is on record?
**A.** The remaining activity was 91.6%.

**Q.** For Nc1c(S(=O)(=O)O)cc(Nc2ccc(Nc3nc(Cl)nc(Nc4cccc(S(=O)(=O)O)c4)n3)c(S(=O)(=O)O)c2)c2c1C(=O)c1ccccc1C2=O, which remaining activity is on record?
**A.** The remaining activity was 100%.

**Q.** With C#C[C@]1(O)CC[C@H]2[C@@H]3CCC4=Cc5nc6nc7ccccc7n6cc5C[C@]4(C)[C@H]3CC[C@@]21C as the compound, how does the remaining activity read?
**A.** The remaining activity was 123%.

**Q.** Which remaining activity does the source give for Cc1cccc(C)c1OCC(N)C(C)C (centres undefined) here?
**A.** The remaining activity was 97.7%.

**Q.** Which remaining activity does the source give for CNCC[C@@H](Oc1ccc(C(F)(F)F)cc1)c1ccccc1 here?
**A.** Its remaining activity is 105%.

**Q.** How did the remaining activity turn out when Cn1ccc2cc(NC(=O)Nc3cccnc3)ccc21 was run?
**A.** The remaining activity was 117%.

**Q.** How did the remaining activity turn out when C[C@]12CCC(=O)C=C1CC[C@@H]1[C@@H]2C(=O)C[C@@]2(C)[C@H]1CC[C@]2(O)C(=O)CO was run?
**A.** The remaining activity was 105%.

**Q.** For Clc1ccc(N2CCN(Cc3c[nH]c4ncccc34)CC2)cc1, which remaining activity is on record?
**A.** Its remaining activity is 92%.

**Q.** For C=C(C)C1CC=C(C(=O)O)CC1 (centres undefined), which remaining activity is on record?
**A.** The remaining activity was 82.4%.

**Q.** CN(C)CC/C=C1\c2ccccc2COc2ccccc21 was tested. Which remaining activity did it give?
**A.** Its remaining activity is 121%.

**Q.** How did the remaining activity turn out when CN(C)CCCCSC(=N)N was run?
**A.** Its remaining activity is 84.5%.

**Q.** Cc1ccc(S(=O)(=O)N[C@@H](Cc2ccccc2)C(=O)CCl)cc1 was tested. Which remaining activity did it give?
**A.** Its remaining activity is 107%.

**Q.** For OCCN1CCN(CC/C=C2/c3ccccc3Sc3ccc(C(F)(F)F)cc32)CC1, which remaining activity is on record?
**A.** Its remaining activity is 105%.

**Q.** How did the remaining activity turn out when O=C(OCCN1CCOCC1)C1(c2ccccc2)CCCCC1 was run?
**A.** The remaining activity was 123%.

**Q.** C[C@H](Cc1ccccc1)Nc1ncnc2c1ncn2[C@@H]1O[C@H](CO)[C@H](O)C1O (some centres undefined) was tested. Which remaining activity did it give?
**A.** Its remaining activity is 118%.

**Q.** Which remaining activity does the source give for O=C(c1ccc2c(c1)OCCO2)N1CCCCC1 here?
**A.** The remaining activity was 87.4%.

**Q.** With CNC(=O)[C@H]1O[C@@H](n2cnc3c(NCc4cccc(I)c4)nc(Cl)nc32)[C@H](O)[C@@H]1O as the compound, how does the remaining activity read?
**A.** Its remaining activity is 103%.
